Experimental data: ChEMBL document CHEMBL3433997, “St. Jude Leishmania screening dataset” (2016)
Where “and” joins values, the source holds several entries; their conditions need not be identical. Equal values may be shown once.

What was measured:
Type in all cases: functional
[1] = target: Solute carrier family 2, facilitated glucose transporter member 1 (Homo sapiens) (UniProt P11166); test: ST_JUDE_LEISH: Cytotoxicity at 2uM final concentration against transgenic Leishmania Mexicana promastigotes LmGLUT1 that are glucose transport deficient and complemented with the human glucose transporter GLUT1. Activity is measured by DNA content using SYBR green in vitro
[2] = target: Hexose transporter 1 (Plasmodium falciparum) (UniProt O97467); test: ST_JUDE_LEISH: Cytotoxicity at 2uM final concentration against transgenic Leishmania Mexicana promastigotes LmPfHT that are glucose transport deficient and complemented with the Plasmodium falciparum hexose transporter. Activity is measured by DNA content using SYBR green in vitro
[3] = target: Glucose transporter (Leishmania mexicana) (UniProt O61059); test: ST_JUDE_LEISH: Cytotoxicity at 2uM final concentration against transgenic Leishmania Mexicana promastigotes LmGT2 that are glucose transport deficient and complemented with the L. Mexicana glucose transporter 2. Activity is measured by DNA content using SYBR green in vitro

Sequence of Solute carrier family 2, facilitated glucose transporter member 1 (Homo sapiens) (P11166 whole entry): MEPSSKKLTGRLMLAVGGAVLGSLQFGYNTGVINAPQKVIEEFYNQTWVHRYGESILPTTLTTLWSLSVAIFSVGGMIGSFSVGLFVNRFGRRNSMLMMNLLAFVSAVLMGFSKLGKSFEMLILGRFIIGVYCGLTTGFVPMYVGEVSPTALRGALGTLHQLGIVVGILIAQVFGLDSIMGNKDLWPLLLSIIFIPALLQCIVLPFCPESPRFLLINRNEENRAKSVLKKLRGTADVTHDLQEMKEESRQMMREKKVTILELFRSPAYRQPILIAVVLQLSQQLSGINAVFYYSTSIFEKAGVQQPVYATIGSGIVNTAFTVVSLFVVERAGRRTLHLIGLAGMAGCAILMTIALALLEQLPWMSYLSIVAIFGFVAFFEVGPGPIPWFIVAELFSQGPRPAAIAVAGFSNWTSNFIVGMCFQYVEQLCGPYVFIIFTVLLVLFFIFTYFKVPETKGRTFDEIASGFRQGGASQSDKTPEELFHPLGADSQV

Structure (SMILES) | inhibition [1] | inhibition [2] | inhibition [3]
CC(C)n1c(C2CCN(CC3CCN(C(=O)/C=C/c4ccc(Cl)c(Cl)c4)CC3)CC2)nc2ccccc21 | 0.12% | -1.72% | -0.72%
Cc1cc(Nc2ncc(Cl)c(Nc3ccccc3C(N)=O)n2)n[nH]1 | -1.31% | 2.51% | 3.02%
CC1(C)NC(N)=NC(=N)N1OCCCOc1ccc([N+](=O)[O-])cc1 | 0.81% | 0.61% | 0.11%
CCCC(=O)Nc1ccc(OCCCN(Cc2cccc(C(F)(F)F)c2)c2ccc(C#N)c(C(F)(F)F)c2)cc1 | 2.19% | 2.43% | 1.64%
CCOc1ccc(NC(=O)c2ccc(CN3CCCN(Cc4cccc(O)c4)CC3)cc2)cc1 | 3.91% | 3.89% | 4.11%
COc1ccc(/N=[N+](\[O-])c2ccccc2/[N+]([O-])=N/c2ccc(OC)cc2)cc1 | 1.29% | 1.73% | 1.68%
NCCc1cccc(-c2cnc3[nH]cc(-c4ccc(C(=O)O)cc4)c3c2)c1 | 0.56% | 0.29% | 0.03%
c1cc(Cc2ccc(Nc3c4ccccc4nc4ccccc34)cc2)cc(Nc2c3ccccc3nc3ccccc23)c1 | 5.95% | 5.85% | 2.19%
CC(O)C1CCCCN1C(=O)c1cccc(-c2cccc(-c3nc4cc(F)ccc4[nH]3)c2)c1 (stereo unspecified) | 3.45% | 3.21% | 1.62%
COc1ccc(C2CCN(CCN3CCC(NC(=O)c4cccc(-c5ccncc5)c4)CC3)CC2)c(OC)c1 | 1.32% | 0.37% | 0.47%
Cc1ccc(O)cc1Nc1ccnc2cc(-c3csc(CNCCN4CCOCC4)n3)ccc12 | 1.41% | 0.86% | 1.37%
CCC[C@@H]([C@@H](CC(C)C)C(=O)N[C@@H](CCCCNC(=O)OCc1ccccc1)C(=O)Nc1ncccn1)N(O)C=O | 19.1% | 21.5% | 17.1%
CC(C)NCc1ccc(-c2ccc(-c3nc4cc(F)ccc4[nH]3)cc2)cc1 | 7.9% | 8.81% | 6.75%
O=C(Nc1cccc(-c2nn3ccccc3c2-c2ccnc(Nc3ccccc3)n2)c1)c1c(F)cccc1F | 0.96% | 5.19% | 1.51%
CCc1ccc(NC(=O)c2ccc(CN3CCCN(Cc4cccc(Cl)c4)CC3)cc2)cc1 | 1.47% | 2.69% | 2.29%
Cc1cc(C2CCN(CCCCNC(=O)c3ccc(NC(=O)c4ccc(Cl)cc4)cc3)CC2)c(C)cc1OCCN(C)C | 9.34% | 8.76% | 9.76%
Cn1cc(CN2CCCC(COC(c3ccccc3)c3ccccc3)C2)cn1 (stereo unspecified) | 1.48% | 2.93% | 2.57%
Nc1nc(N)c2c(ccc3ccccc32)n1 | 14.7% | 28.9% | 19%
COc1ccc(-c2onc(C(F)(F)F)c2-c2cc3ccccc3o2)c(O)c1 | 0.61% | 0.82% | 0.58%
COc1ccccc1CCNc1ncc(F)c(N[C@@H](Cc2ccccc2)C(=O)NCCc2ccccc2)n1 | 0.53% | -0.37% | 0.24%
CC1(CCc2ccccc2)N=C(N)N=C(N)C1c1ccc(Cl)c(Cl)c1 (stereo unspecified) | 9.55% | 9.47% | 8.62%
CCN(CC)CCCC(C)Nc1c(-c2ccc(OC)cc2)cnc2ccccc12 (stereo unspecified) | 2.85% | 3.79% | 0.36%
CN(C)c1ccc(CN2CCC(NC(=O)c3ccc(-c4ccccc4F)s3)CC2)cc1 | -0.33% | -1.02% | -6.69%
CCc1ccc2nc(-c3ccc(F)cc3)nc(SCC(=O)Nc3sc(C)c(C)c3C#N)c2c1 | 5.67% | 7.28% | 5.07%

Structure (SMILES) | inhibition [1] | inhibition [2] | inhibition [3]
CC(C)c1ccc(CN2CCC(CNC(=O)c3cc(-c4ccccc4F)cs3)C2)cc1 (stereo unspecified) | 4.5% | 4.88% | 8.4%
CS(=O)(=O)Cc1ccc(Nc2nccc(-c3c(-c4cccc(C(=O)Nc5c(F)cccc5F)c4)nn4ccccc34)n2)cc1 | 21.4% | 10.2% | 2.15%
CCN(CC)CC(O)Cc1c2ccc([N+](=O)[O-])cc2nc2cc(OC)c(OC)cc12 (stereo unspecified) | 0.42% | 1.89% | -1.11%
O=C(CN1CCC2(CCC1=O)CC(=O)c1ccccc1O2)NCCN1CCOCC1 (stereo unspecified) | 2.45% | 7.44% | 4.93%
CN(C)C(=S)N/N=C1/C(=O)Nc2ccccc21 | 3.54% | 1.92% | 1.43%
COc1ccccc1-c1cccc(-c2cccc(NC(=O)c3ccc([N+](=O)[O-])o3)c2)n1 | 11.2% | 16.8% | 9.06%
Cc1ccc(NC(=O)c2ccc(NCCCN3CC(C)CC(C)C3)c([N+](=O)[O-])c2)cc1F (stereo unspecified) | 8.68% | 5.06% | 5.89%
O=C(Nc1nccs1)c1cn(-c2ccccc2)nc1-c1ccc(Cl)s1 | 3.1% | 2.82% | 3.16%
Cc1cccnc1Nc1nc(-c2ccccn2)cs1 | 93.5% | 73.2% | 90.1%
Oc1ccc2ncnc(Nc3ccc(OCc4cccc(F)c4)c(Cl)c3)c2c1 | -2.81% | -0.64% | -1.78%
CN(Cc1ccc(-c2ccc(C(F)(F)F)cc2)cc1)C(=O)Cn1c(CCc2cccc(F)c2F)cc(=O)c2ccc(OCC3CCCN3C)cc21 (stereo unspecified) | 3.87% | 3.45% | 4.42%
CN(C)C(CNc1ncnc2cc(Cl)ccc12)Cc1ccccc1 (stereo unspecified) | 4.67% | 3.87% | 3.65%
CC(C)NC(C)(C)CN(Cc1ccc(-c2ccc(C(F)(F)F)cc2)cc1)C(=O)Cn1c(CCc2cccc(F)c2F)nc(=O)c2ccccc21 | 0.37% | -0.61% | -0.1%
COc1ccc2c(N/N=C/c3cccc([N+](=O)[O-])c3)cc(C)nc2c1 | 1.12% | 4.05% | 0.63%
CCOC(=O)c1ccc(N2CCN(c3cc(Cl)ccc3C)CC2)c(NC(=O)Nc2ccc(Cl)c(Cl)c2)c1 | -3.21% | -3.18% | -0.61%
O=C(Nc1cccc(CN2CCCN(Cc3cccnc3)CC2)c1)c1ccc(Cl)c(Cl)c1 | 5.01% | 4.16% | 5.38%
COc1ccc2ncc(F)c(CCN3CC(O)C(CNCc4nc5c(cc4Cl)OCC(=O)N5)C3)c2n1 (stereo unspecified) | 0.46% and 5.05% and 0.19% | -1.18% and 4.64% and 0.49% | -0.57% and 3.05% and -1.68%
COc1ccc(C=NN=c2cc(C)[nH]c3ccccc23)c2ccccc12 | 8.8% | 6.92% | 2.26%
C[C@@H](N/C(=N\c1ccccc1Cl)Nc1ccc(C#N)cc1O)c1ccc(Br)cc1 | 6.22% | 5.06% | 3.66%
Cc1cc(C(F)(F)F)nn1-c1ccc(NC(=O)c2ccco2)cc1 | -2.06% | -1.65% | -1.05%
CCCc1ccccc1Nc1nc(C)cc(N(CC)CCCN2CCCCC2)n1 | 5.33% | 5.19% | 5.53%
N#CC(c1cccc(Cl)c1)c1ccc2c(C(F)(F)F)cc(C(F)(F)F)nc2n1 (stereo unspecified) | 9.02% | 7.47% | 6.02%
CCCCCCCC1=NN2C(=N)C(=Cc3cc(Br)c(OCc4ccc(F)cc4)c(OCC)c3)C(=O)N=C2S1 | 3.23% | 3.17% | 2.47%
Cc1cc(N[C@@H](Cc2ccccc2)C(=O)NCc2cccc(F)c2)nc(NCC2CCCCC2)n1 | -0.17% | 2.51% | -1.9%

Structure (SMILES) | inhibition [1] | inhibition [2] | inhibition [3]
CC(C)c1ccc(NC(=O)c2ccc(NCCCN(C)Cc3ccccc3)c([N+](=O)[O-])c2)cc1 | 0.47% | -1.98% | -0.53%
N=C1c2ccccc2CN1CC(=O)c1ccc(Cl)c(Cl)c1 | 0.66% | 2.37% | 2.53%
Cc1[nH]c(C)c(-c2ccc(OCCn3cnc(Cl)c3Cl)cc2)c(=O)c1Br | -1.35% | -0.56% | -0.52%
O=C(NCC1CCN(Cc2cccc(C(F)(F)F)c2)C1)c1cc(-c2cccc(Cl)c2)cs1 (stereo unspecified) | 1.83% | 1.37% | -3.57%
COCCNCc1ncsc1-c1ccc2c(Nc3cc(O)c(Cl)cc3F)ccnc2c1 | 3.19% | 3.29% | 1.41%
CCCSc1nc2c(c(=O)n1CCc1ccccc1)C1(CCCC1)Cc1ccccc1-2 | -1.58% | 1.38% | 0.24%
Cc1cc2c(cc1C(F)(F)F)N(C(=O)Nc1ccc(C(=O)NC3CCN(Cc4ccccc4)C3)cc1)CC2 (stereo unspecified) | 4.56% | 4.45% | 4.54%
O=C(Nc1ccc(Cl)cc1)NC1CCN(CCCCCNC(=O)C2CC2c2ccc(Cl)c(Cl)c2)CC1 (stereo unspecified) | 9.93% | 9.43% | 7.34%
CN(C)CC1CCCN1Cc1ccccc1-c1cnn(C)c(=O)c1Oc1cccc(C#N)c1 (stereo unspecified) | 1.03% | 1.03% | 3.52%
COc1ccc(CN2CCN(C(=O)c3cccs3)CC2)c(O)c1 | 10.5% | 11.1% | 8.97%
COc1ccccc1C(C)NCC(=O)Nc1ccccc1Sc1ccccc1 (stereo unspecified) | 0.18% | 0.01% | 1.44%
CCCCCCNC(=O)C1Cc2c([nH]c3ccc(F)cc23)C2(CCN(Cc3ccccc3)CC2)N1 (stereo unspecified) | 12.7% | 9.28% | 7.57%
CCCC(=O)NC(c1ccc(C)cc1)c1ccc2cccnc2c1O (stereo unspecified) | 3.47% | 4.55% | -1.36%
O=[N+]([O-])c1ccccc1C=NN=c1cc[nH]c2ccccc12 | -2.55% | 1.68% | -0.01%
CCOc1cc(C(=O)Nc2ccc3nc(N4CCCCC4)cc(C)c3c2)cc(OCC)c1OCC | 4.92% | 4.24% | 3.07%
CN1CCCN(Cc2cccc(-c3ccc(NC(=O)c4cccc(C#N)c4)cc3)c2)CC1 | 28.9% | 12.9% | 9.31%
Cc1cc(C(F)(F)F)n2nc(C(=O)N(Cc3cncn3Cc3cccc(F)c3)CC3CC3)cc2n1 | -0.1% | -0.07% | 2.14%
N#Cc1ccc(/C=C/C(=O)NCCCCCN2CCCN(C(=O)Nc3ccc(Cl)c(C(F)(F)F)c3)CC2)cc1 | 1.18% | 1.14% | 1.57%
O=C(Nc1ccc(OC2CCN(Cc3ccc(F)cc3)C2)cc1)c1ccco1 (stereo unspecified) | 2.22% | 2.86% | 3.15%
Fc1cc(Cl)ccc1Nc1ccnc2cc(I)ccc12 | 2.92% | 5.41% | 3.25%
CC(C)(C)c1ccc(CN2CCC(NC(=O)c3cc(-c4cccc(C(F)(F)F)c4)cs3)C2)cc1 (stereo unspecified) | 0.92% | 0.62% | 1.98%
COc1ccc(-c2nc(NC(=O)Cc3coc4cc(OC)ccc34)sc2C)cc1 | -1.68% | 0.45% | -0.72%
NOCCCCOc1ccc(Br)cc1 | 3.74% | 5.13% | 2.59%
CCc1cn2c3c(cc(C(=O)N[C@@H](Cc4cc(F)cc(F)c4)[C@H](O)CNC4CCCCC4)cc13)N(C)S(=O)(=O)CC2 | 0.79% | 0.2% | -2.62%
